Source: PubChem BioAssay
GCN5L2 inh-1 = blocks human GCN5L2 histone acetyltransferase; GCN5L2 HAT assay, ThioGlo1 CoA-SH fluorescence; AID 504327; 390,000 tested, 0.21% active; Q92830; Potency, µM (titrated, usually from 58.9 µM), inactives show top-dose activity change, negative = inhibition, actives largely listed as inhibitors; also: potency is read from the fitted curve at half-maximal effect; % is scaled to controls: 0 for no effect and ±100 for the full control effect
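GCN5L2 (20 nM) in 50mM HEPES pH 7.5, 0.1mM EDTA, 0.01% Tween-20 preincubated 15 min with compounds at room temperature. Reaction started with H3(1-25) 75uM, acetyl-CoA 70uM, ThioGlo1 50uM; CoA-thiol fluorescence (Ex340/Em540) read at 0 and 20 min.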
VDR inh = inhibitors of human vitamin D receptor. Potency, µM, for the others: max response, negative = inhibition, actives largely listed as inhibitors. VDR-SRC2-3 peptide fluorescence polarization, 2 h. 400,000 tested, 0.93% active; also: potency is read from the fitted curve at half-maximal effect; % is scaled to controls: 0 for no effect and ±100 for the full control effect
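The screen uses fluorescence polarization to detect compounds that interfere with recruitment of the SRC2-3 coactivator peptide to VDR; plates are read after 2 h at room temperature.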
PLK1 PBD inh = blocks phosphopeptide binding to human PLK1 polo-box domain. Plk1 PBD binding of FITC phosphopeptide, fluorescence polarization. 360,000 tested, 2.8% active. Potency, µM, inactives show max response, negative = inhibition, actives largely listed as inhibitors. P53350; also: potency is read from the fitted curve at half-maximal effect; series mostly up to about 57 µM; % is scaled to controls: 0 for no effect and ±100 for the full control effect; nearly all actives have a fitted effect of over 65% in size
Target sequence (P53350 whole entry, looked up, the tested form may be a part): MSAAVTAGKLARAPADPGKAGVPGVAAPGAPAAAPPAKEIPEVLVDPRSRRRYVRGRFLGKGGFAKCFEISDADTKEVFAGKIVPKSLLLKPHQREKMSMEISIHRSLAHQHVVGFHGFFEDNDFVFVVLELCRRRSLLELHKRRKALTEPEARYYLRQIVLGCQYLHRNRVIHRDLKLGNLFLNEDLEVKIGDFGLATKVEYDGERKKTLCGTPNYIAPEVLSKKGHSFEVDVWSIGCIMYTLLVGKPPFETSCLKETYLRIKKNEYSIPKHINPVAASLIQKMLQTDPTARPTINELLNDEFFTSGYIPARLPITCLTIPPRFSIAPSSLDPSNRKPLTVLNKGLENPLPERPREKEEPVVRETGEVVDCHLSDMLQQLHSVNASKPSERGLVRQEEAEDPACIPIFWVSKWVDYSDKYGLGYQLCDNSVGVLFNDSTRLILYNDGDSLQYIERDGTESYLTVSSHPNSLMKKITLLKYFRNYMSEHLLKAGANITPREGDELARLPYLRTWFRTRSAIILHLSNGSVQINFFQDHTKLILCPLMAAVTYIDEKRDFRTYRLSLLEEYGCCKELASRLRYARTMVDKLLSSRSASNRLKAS
ALOX12 inh = ALOX12 (human) lipoxygenase inhibition | purified 12hLO, xylenol orange hydroperoxide absorbance | Potency, µM (series often up to 108 µM), for inactives: top-dose activity change, negative = inhibition, usual class: inhibitors | 580,000 tested, 1.1% active | AID 1671190; also: potency is read from the fitted curve at half-maximal effect; % is scaled to controls: 0 for no effect and ±100 for the full control effect
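Purified human 12hLO (150 nM final) in 25 mM Hepes, 0.01% Triton X-100, pH 7.0 was preincubated 15 min at room temperature with compound. Then 40 uM arachidonic acid was added, 30 min. Hydroperoxide was read by Fe-XO absorbance ratio 573/405 nm.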
GCN5L2 inh-2 = human KAT2A HAT inhibition, hit confirmation | shares compounds with GCN5L2 inh-1 | GCN5L2 HAT, ThioGlo1 CoA fluorescence, 20 min | Potency, µM, actives largely listed as inhibitors | 140 tested, 70% active | AID 588347
VDR confirm = confirmation of human vitamin D receptor inhibitors; shares compounds with VDR inh; VDR-coactivator inhibition assay, qHTS confirmation; Potency, µM, most hits filed as inhibitors; 840 tested, 89% active; also: potency is read from the fitted curve at half-maximal effect
VDR FP fluor = blocks human VDR-coactivator binding in fluorescein assay; shares compounds with VDR inh; VDR-coactivator binding, fluorescein fluorescence polarization; Potency, µM (highest dose often 57.1 µM), inactives show top-dose activity change, negative = inhibition, hits mostly inhibitors; 840 tested, 48% active; also: potency is read from the fitted curve at half-maximal effect
VDR bla = VDR (human) inhibition, cell-based beta-lactamase validation; shares compounds with VDR inh; VDR beta-lactamase reporter cells, FRET ratio; cells co-treated with VDR agonist LG190178; Potency, µM (titrated, usually from 46.1 µM), without a hit: at the top dose activity change, negative = inhibition, usual class: inhibitors; 840 tested, 23% active; AID 602202; also: potency is read from the fitted curve at half-maximal effect; % is scaled to controls: 0 for no effect and ±100 for the full control effect
VDR viability = cytotoxic in counter-screen for VDR inhibitors; shares compounds with VDR inh; cytotoxicity counter-screen, cell viability, qHTS; Potency, µM (series often up to 48.3 µM), for inactives: top-dose activity change, negative = cytotoxicity, most hits filed as cytotoxic; 840 tested, 18% active;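 also: potency is read from the fitted curve at half-maximal effect; plate controls were DMSO for no effect and high-concentration cycloheximide for full effect; nearly all actives have a fitted effect of over 75% in size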
An asterisk follows results filed as active; u = inconclusive; x = no result given; ! = repeats disagree; [ ] = dose if it differs, or a comment. Compounds with a hit are over-represented: about 3% of the library has one in this group of screens. Calls follow the shape of the dose curve; as a rule, active = well fitted curve in the direction sought with a large enough effect; inconclusive = small, poorly fitted or top-dose-only effect, or another doubt; inactive = no such curve, though single readings can be large; an effect the other way counts as inactive or inconclusive.

SMILES	GCN5L2 inh-1	VDR inh	PLK1 PBD inh	ALOX12 inh	VDR confirm	VDR FP fluor	VDR bla	VDR viability	others
O=C(CCCSc1ccc(Cl)cc1)Nc1cc(S(=O)(=O)N2CCOCC2)ccc1O	-28.9%	u	3.36µM*	u	3.98*	3.16µM*	-6.0%	-8.7%
Cc1ccc(/C(O)=C2/C(=O)C(=O)OC2c2ccc(Cl)cc2)cc1 (stereo not given)	u	u	u	u	11.2*	10µM*	-1.3%	15.4%
CS(=O)(=O)c1nc(-c2ccccc2)cc(C(F)(F)F)n1	-2.9%	u	23.8µM*	-3.4%	8.91*	4.47µM*	18.4µM*	23.8µM*
O=C1CCCC2=C1C1(O)C(=O)c3ccccc3C1(O)O2 (stereo not given)	-3.3%	u	-11.3%	u	2.51*	2.24µM*	9.1%	11.9%
CC1=NOC(=O)/C1=C\c1ccc(-c2cc(Cl)ccc2Cl)o1	-22.6%	20µM*	0.597µM*	2.24µM*	2.99*	u	u	u
CC(C)Oc1ccc(C(=O)CCN2CCCCC2)cc1	-3.1%	u	u	-21.1%	7.08*	3.16µM*	u	-19.3%
CC1=NOC(=O)/C1=C\c1ccc(-c2ccc(Br)cc2)o1	u	u	0.597µM*	44.7µM*	3.16*	u	0.9%	-18.2%
Cc1ccc(CC(=O)NNC(=O)c2ccncc2)cc1C	-17.1%	79.4µM*	11.9µM*	u	26.7*	28.2µM*	20.9%	2.9%
CCC(C)[C@@H](NC(=O)OC(C)(C)C)c1nnc(S(=O)(=O)Cc2cccc(C)c2)o1 (stereo not given in full)	-2.7%	25.1µM*	8.44µM*	13.7%	4.74*	u	u	u
N#Cc1c(NC(=O)c2ccccc2)sc2c1CCCCC2	-1.5%	2.8%	-6.9%	-24.2%	x	x	x	x
O=C(CCl)Nc1cc(-c2ccccc2)nn1-c1ccccc1	-6.2%	-12.4%	-17.4%	u	x	x	x	x
CCc1noc(CC2CCOC3(CCN(S(=O)(=O)c4cccc(Cl)c4)CC3)C2)n1 (stereo not given)	x	x	x	9.7%	x	x	x	x
COc1cccc(C(=O)Oc2ccccc2/C=C\C(=O)c2cc3ccccc3o2)c1	-9.2%	u	-13.5%	-28.6%	2.82*	3.16µM*	u	-21.7%
Cc1nc2nc[nH]c2cc1Br	-3.8%	-7.0%	-4.4%	8.1%	x	x	x	x
CC(C)c1ccc(/C=C/C(=O)NC(=S)NN2CCOCC2)cc1	-1.3%	-19.4%	-17.0%	u	x	x	x	x
C=C1C(C2(C)C=CC(=O)C(C)(C)C2CC(=O)OC)CC[C@@]2(C)C(c3ccoc3)OC(=O)C3OC132 (stereo not given in full)	-10.8%	-4.8%	x	x	x	x	x	x
O=C1Nc2ccccc2/C1=C/C(=O)c1cccs1	-22.1%	u	16.8µM*	u	11.2*	10µM*	u	17.8%
COC(=O)c1cc(-c2ccc(OC)cc2)nc2ccc(C)cc12	x	x	x	1.7%	x	x	x	x
Cc1ccc2cc(C3CC(c4cccs4)=NN3S(C)(=O)=O)c(Cl)nc2c1 (stereo not given)	-10.2%	0.0%	3.9%	2.0%	x	x	x	x
Cn1cc(C(=O)N(CCN2CCOCC2)C2CCCC2)c2ccccc21	x	x	x	-2.1%	x	x	x	x
Nc1cccc2c1C(=O)N(C(=O)/C=C/c1cccc(Br)c1)C2=O	-17.8%	39.8µM*	u	-23.1%	9.47*	4.47µM*	-20.4%	14.8%
COC(=O)c1cccc(NS(=O)(=O)c2c(C)nn(C)c2C)c1	x	x	x	-5.2%	x	x	x	x
CC(=O)Nc1ccc(NC(=O)C2CCC(N3C(=O)C4C5C=CC(C6CC56)C4C3=O)CC2)cc1 (stereo not given)	-7.3%	20µM*	4.9%	6.5%	x	x	x	x
COc1ccc(CN2[C@@H](CC(C)=O)c3ccc(/C=C/C(C)=O)cc3S2(=O)=O)cc1	x	79.4µM*	-8.8%	-0.2%	5.01*	u	u	u
CN1CCC2(C1)CN(Cc1ccccc1)c1ccc(C(=O)NCc3cccs3)cc12 (stereo not given)	x	x	x	-7.8%[176 µM]	x	x	x	x
SMILES	GCN5L2 inh-1	VDR inh	PLK1 PBD inh	ALOX12 inh	VDR confirm	VDR FP fluor	VDR bla	VDR viability	others
CCOC(=O)c1oc2c(c1C)C(=O)CSC2	x	x	x	9.5%	x	x	x	x
O=C(NC(O)C(=O)c1ccccc1)c1ccccc1 (stereo not given)	x	x	x	-27.7%	x	x	x	x
O=C(/C=C/c1ccccc1)Nc1cccc(S(=O)(=O)Nc2ccccc2F)c1	u	11.2µM*	1.19µM*	22.4µM*	4.23*	u	17.8%	u	GCN5L2 inh-2=u
Cc1ccccc1NC(=O)COC(=O)CCc1nc2ccccc2s1	x	x	x	2.2%	x	x	x	x
CCOC(=O)C1=C(C)N=C2SC(C(=O)OC)=CC(=O)N2C1c1ccc(F)cc1 (stereo not given)	-9.1%	22.4µM*	-25.7%	u	13.4*	u	14.9%	u
Cc1cc(C)n(-c2ccc(NC(=O)C3CCCCN3C(=O)c3occc3C)cc2)n1 (stereo not given)	u	-17.9%	-2.0%	0.0%	x	x	x	x
O=C1c2ccccc2CC[C@H]1CNCCc1ccc(O)cc1	-12.1%	3.55µM*	x	3.0%	u	u	-4.7%	17.1%
CN(C)S(=O)(=O)c1ccc(C(=O)/C=C/c2cccnc2)cc1	0.3%	20µM*	-2.6%	-25.2%	u	u	21.3%	u
O=S(=O)(NC[C@H]1O[C@@H](CO)[C@@H](O)[C@H]1N1CCOCC1)c1ccccc1	x	x	x	-2.1%[176 µM]	x	x	x	x
Clc1ccc(-c2nnc(C34CC5CC(CC(C5)C3)C4)o2)cn1	1.3%	-8.8%	18.9µM*	x	x	x	x	x
O=C(Oc1ccccc1/C=C\C(=O)c1cc2ccccc2o1)c1ccccc1	-5.1%	u	-10.9%	-10.4%	3.98*	u	u	-11.3%
COc1cccc(C(=O)C(C#N)=C(SC)SC)c1	-4.0%	39.8µM*	15µM*	-29.5%	10.6*	u	u	13µM*
CC(C)Cc1ccc(CN2CCCC(NC(=O)CCN3CCCCC3=O)C2)cc1 (stereo not given)	-0.4%	19.0%	7.5%	12.9%	x	x	x	x
COc1cc(/C=C/C(=O)c2ccc(F)cc2)cc(OC)c1OC	-10.0%	31.6µM*	-7.5%	76.2%	21.2*	u	u	u
Cc1nnc(NC(=O)CCS(=O)(=O)Cc2ccccc2)s1	-8.7%	12.5%	u	u	x	x	x	x
Brc1ccc(OCCN2CCOCC2)cc1	-2.2%	-13.3%	-18.7%	-7.4%	x	x	x	x
CCCN(C)c1nccnc1OC1CCN(C(=O)c2ccc(F)cc2)C1 (stereo not given)	x	x	x	45.5%	x	x	x	x
CCOC(=O)COc1ccc(Br)cc1/C=C/c1[nH]c(=O)[nH]c(=O)c1[N+](=O)[O-]	u	14.1µM*	-28.1%	-28.4%	3.77*	u	-29.8%	u
